“And” between values parts separate entries of the source, which are not always exact repeats. Equal values may be shown once. Compounds without any hit were thinned out: in the full panel of roughly 79,000, 15% have a hit. Some compounds were tested as several samples or in several runs, with calls that do not always agree. The source made the active and inactive calls. No stated cut-off is given here; in the data, active means growth inhibition above about 70%; inactive means the rest.
Key:
[1] = NCI Yeast Anticancer Drug Screen. Data for the rad50 strain (AID 155);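 further: 0% = growth of vehicle-only cultures of the same strain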; settings: S. cerevisiae rad50 strain growth inhibition, stronger effect = higher value
Procedure, shortened: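 Inhibition values express reduced yeast growth in compound-treated cultures relative to vehicle-treated controls.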

[2] = NCI Yeast Anticancer Drug Screen. Data for the mec2-1 strain (AID 157); settings: S. cerevisiae mec2-1 strain, stronger effect = higher value
Procedure, shortened: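 Mutant yeast (mec2-1) grown with compound; growth inhibition relative to vehicle control reported.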

[3] = NCI Yeast Anticancer Drug Screen. Data for the sgs1 mgt1 strain (AID 161);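 further: 0% = growth of cultures given vehicle only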; settings: S. cerevisiae sgs1 mgt1 strain, stronger effect = higher value
Procedure, shortened: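 This yeast growth screen uses a strain with defined DNA-repair lesions; compound-treated growth is compared with vehicle-treated growth.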

[4] = NCI Yeast Anticancer Drug Screen. Data for the cln2 rad14 strain (AID 165);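 further: 0% = growth equal to vehicle treated cultures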; settings: S. cerevisiae cln2 rad14 strain, stronger effect = higher value
Procedure, shortened: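 Readout is yeast growth inhibition versus vehicle-treated controls, using a strain with cln2 and rad14 alterations exposed to compound.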

[5] = NCI Yeast Anticancer Drug Screen. Data for the bub3 strain (AID 167); settings: S. cerevisiae bub3 mutant strain, stronger effect = higher value
Procedure, shortened: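 Steps: expose the mutant yeast strain to compound; grow alongside vehicle-treated cultures; measure growth; express inhibition against the vehicle cultures.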

[6] = NCI Yeast Anticancer Drug Screen. Data for the mlh1 rad18 strain (AID 175); settings: S. cerevisiae mlh1 rad18 strain growth inhibition, stronger effect = higher value
Procedure, shortened: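 Genetically defined yeast (DNA repair-deficient) exposed to compounds; growth inhibition determined relative to vehicle.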

[7] = at 5.0 µM (retest, dose inferred, filed as 0.5)
[8] = at 50.0 µM (retest, dose inferred, filed as 5.0)

Measured: growth inhibition

COC(=O)C1=C(C)NC(=S)NC1c1ccc(N(CCCl)CCCl)cc1Cl (stereo not given)
active: [1]; [8] 94% | [2]; [8] 96% | [2]; at 50.0 µM 86.7% | [3]; [8] 95% | [3]; at 50.0 µM 86.2% | [4]; [8] 92% | [5]; [7] 81% | [5]; [8] 97% | [5]; at 50.0 µM 96.5% | [6]; [8] 94% | [6]; at 50.0 µM 91.3%
inactive: [1]; [7] 10% | [1]; at 50.0 µM 51.1% | [2]; [7] -28% | [3]; [7] 1% | [4]; [7] -8% | [4]; at 50.0 µM 61.9% | [6]; [7] 13%

CCCCN(CCCC)CCc1ccc(OC(=O)c2ccc(N)cc2)cc1
active: [1]; [8] 76% | [1]; at 50.0 µM 82.5% | [2]; [8] 80% | [2]; at 50.0 µM 70.7% | [3]; [8] 90% | [3]; at 50.0 µM 91.2% | [4]; [8] 73% | [4]; at 50.0 µM 90.2% | [5]; [8] 84% | [5]; at 50.0 µM 79% | [6]; [8] 78% | [6]; at 50.0 µM 84.8%
inactive: [1]; [7] 27% | [2]; [7] 23% | [3]; [7] 46% | [4]; [7] 42% | [5]; [7] 50% | [6]; [7] 32%

O=P(O/C(=C\c1ccccc1)c1ccccc1)(c1ccccc1)c1ccccc1
inactive: [1]; [7] 18% | [2]; [7] 17% | [3]; [7] 15% | [4]; [7] 8% | [5]; [7] 11% | [6]; [7] 7%
active: [1]; [8] 96% | [1]; at 50.0 µM 96.8% | [2]; [8] 98% | [2]; at 50.0 µM 98.3% | [3]; [8] 98% | [3]; at 50.0 µM 98.2% | [4]; [8] 97% | [4]; at 50.0 µM 96.2% | [5]; [8] 97% | [5]; at 50.0 µM 97% | [6]; [8] 97% | [6]; at 50.0 µM 93.7%

Cc1ccc(P(=O)(c2ccc(C)cc2)c2ccc(C)cc2)cc1.Cc1ccc(P(=O)(c2ccc(C)cc2)c2ccc(C)cc2)cc1.[Cl][Sn]([Cl])([Cl])[Cl]
active: [5]; [8] 72% | [5]; at 50.0 µM 76.2%
inactive: [1]; [7] 4% | [1]; [8] 1% | [1]; at 50.0 µM -9.9% | [2]; [7] 0% | [2]; [8] 1% | [2]; at 50.0 µM 0.85% | [3]; [7] 2% | [3]; [8] 6% | [3]; at 50.0 µM 42.6% | [4]; [7] 4% | [4]; [8] 8% | [4]; at 50.0 µM 4.1% | [5]; [7] 13% | [6]; [7] 3% | [6]; [8] 1% | [6]; at 50.0 µM 38%

CCN(CC)C(=S)S
26.8% (inactive) and 99.5% (active): [6]; at 50.0 µM
inactive: [1]; [7] 66% | [2]; [7] 66% | [3]; [7] 58% | [4]; [7] 8% | [5]; [7] 65%
34.9% (inactive) and 99.5% (active): [3]; at 50.0 µM
48.6% (inactive) and 99.3% (active): [1]; at 50.0 µM
28% (inactive) and 99.5% (active): [2]; at 50.0 µM
active: [1]; [8] 99% | [2]; [8] 99% | [3]; [8] 99% | [4]; [8] 99% | [5]; [8] 99% | [6]; [7] 75% | [6]; [8] 99%
8.05% (inactive) and 99.5% (active): [5]; at 50.0 µM
21.3% (inactive) and 98.8% (active): [4]; at 50.0 µM
